From PubChem BioAssay (Tox21)
Results filed as inconclusive are left out. A number with no mark means an inactive call. Activity calls are given as the source filed them. Calls come from the whole dose curve.

What follows are compounds tested against Acetylcholinesterase (Homo sapiens) (UniProt P22303) (assay: Acetylcholinesterase (AChE) small molecule antagonists: colormetric cell-based qHTS assay (AID 1347395; note: nearly all actives have a fitted effect of over 30% in size)). Details: SH-SY5Y cells AChE activity, colorimetric (Ellman); series mostly up to 115 µM; activity, negative = inhibition: at the top concentration.
Description: National Center for Advancing Translational Sciences [NCATS]
Division of Preclinical Innovation [DPI]
U.S. Environmental Protection Agency [EPA]
National Institutes of Environmental Health Sciences [NIEHS]
National Toxicology Program [NTP]
U.S. Food and Drug Administration [FDA]
Acetylcholinesterase (AChE) is the primary cholinesterase in the body that hydrolyzes a key neurotransmitter, acetylcholine. Inhibition of AChE activity can lead to neurotoxicity. The known inhibitors include organophosphorous pesticides (OP), chemical warfare agents, drugs, and various phytochemicals.
A homogenous cell-based assay using the Amplite Colormetric acetylcholinesterase assay kit (AAT Bioquest, Sunnyvale, CA) was used to evaluate the chemicals in the Tox21 10K library that inhibit AChE activity. The assay uses 5, 5-dithiobis-(2-nitrobenzoic acid) (DTNB) to quantify the thiocholine produced from the hydrolysis of acetylthiocholine by AChE from the SH-SY5Y cells.
Tox21 Assay Protocol Summary:
For the cell-based AChE assay, 2,000 SH-SY5Y cells in 4 uL/well were dispensed into black, clear-bottom 1536-well plates using a Multidrop Combi dispenser (Thermo Scientific, MA). The assay plates were incubated overnight at 37 C to allow cells to attach to the wells, followed by the transfer of 23 nL of compound or DMSO (vehicle control) by a Pintool Station (Wako Automation, CA). The plates were incubated for 30 min at 37 C and 5% CO2, followed by the addition of 4 uL of detection cocktail solution (DTNB, acetylthiocholine) into each well using a Flying Reagent Dispenser (Beckman Coulter, CA) and then 90 min incubation at 37 C.
% is set by controls: 0 for no effect and ±100 for the full control effect; potency is the fitted concentration of half-maximal effect.

Chain of Acetylcholinesterase (Homo sapiens) (P22303 whole entry, looked up): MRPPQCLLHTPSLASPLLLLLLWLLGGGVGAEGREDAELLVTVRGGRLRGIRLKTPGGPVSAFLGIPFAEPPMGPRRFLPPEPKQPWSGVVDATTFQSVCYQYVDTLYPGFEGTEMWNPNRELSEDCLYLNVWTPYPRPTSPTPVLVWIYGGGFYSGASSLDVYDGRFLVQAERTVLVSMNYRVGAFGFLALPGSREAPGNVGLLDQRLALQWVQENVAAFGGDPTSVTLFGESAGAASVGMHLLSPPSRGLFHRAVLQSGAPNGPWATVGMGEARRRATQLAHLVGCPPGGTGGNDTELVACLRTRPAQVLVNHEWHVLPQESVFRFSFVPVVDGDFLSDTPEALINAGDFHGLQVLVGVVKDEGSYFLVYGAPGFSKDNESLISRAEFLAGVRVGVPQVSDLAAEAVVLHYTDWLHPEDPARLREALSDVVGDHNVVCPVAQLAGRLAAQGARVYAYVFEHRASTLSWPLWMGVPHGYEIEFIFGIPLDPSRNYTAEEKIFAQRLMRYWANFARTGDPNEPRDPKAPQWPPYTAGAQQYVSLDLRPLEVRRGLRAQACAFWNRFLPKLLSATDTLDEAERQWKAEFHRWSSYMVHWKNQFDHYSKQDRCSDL

Structure (SMILES) | activity, negative = inhibition | Potency
Nc1n[nH]c(N)n1 | -4.36% | 
COc1ncc(F)c2nc(S(=O)(=O)Nc3c(F)cccc3F)nn12 | 1.58% [at 52.9 µM] | 
O=C1OC(c2ccc(O)c(S(=O)(=O)O)c2)(c2ccc(O)c(S(=O)(=O)O)c2)c2c(Br)c(Br)c(Br)c(Br)c21 | 1.86% [at 52.9 µM] | 
O=C1c2ccccc2C(=O)c2ccccc21 | -0.352% [at 23.6 µM] | 
C[N+](=O)[O-] | 0.613% | 
O=C(Cc1ccccc1)OCc1ccccc1 | -1.93% | 
CC1CCC(=O)O1 (stereo not given) | 2.25% | 
NC(=O)O | 2.8% | 
N#CC(Cl)(Cl)Cl | 0.0889% | 
CN1CCN(C(=O)O[C@H]2c3nccnc3C(=O)N2c2ccc(Cl)cn2)CC1 | -4.26% [at 52.9 µM] | 
Oc1c(Cl)cccc1Cl | -0.205% | 
CCOP(=S)(OCC)SCSP(=S)(OCC)OCC |  | 39.9 µM (active)
CC(C)(C)OC(=O)c1ncn2c1[C@@H]1CCCN1C(=O)c1c(Br)cccc1-2 | -2.1% [at 52.9 µM] | 
O=C(CCN1CC1)OCC(CO)(COC(=O)CCN1CC1)COC(=O)CCN1CC1 | -3.47% | 
COc1cc2c(cc1OC)[C@@]13CCN4CC5=CCO[C@H]6CC(=O)N2[C@H]1[C@H]6[C@H]5C[C@H]43 | -1.51% | 
Fc1cc(Br)ccc1CBr | 0.873% [at 52.9 µM] | 
BrCCCCCCBr |  | 63.3 µM (active)
CCOC(=O)C1(c2ccccc2)CCN(CCc2ccc(N)cc2)CC1 | -0.617% [at 52.9 µM] | 
CCOC(=O)/C=C(C)/C=C/C[C@@H](C)CCCC(C)C | 1.86% | 
COc1cc(OC)nc(Oc2cccc(Oc3nc(OC)cc(OC)n3)c2C(=O)O)n1 | 0.21% | 

Structure (SMILES) | activity, negative = inhibition | Potency
CC(C)COP(=O)(OCC(C)C)OCC(C)C | 2.09% | 
Clc1ccccc1N1CCNCC1 | 0.762% [at 52.9 µM] | 
Cc1cc(C)c(C(=O)P(=O)(C(=O)c2c(C)cc(C)cc2C)c2ccccc2)c(C)c1 | 2.84% | 
COc1cc(OC)nc(NC(=O)NS(=O)(=O)c2ncccc2C(=O)N(C)C)n1 | -6.72% | 
ClCCCN1CCN(c2cccc(Cl)c2)CC1 | 0.168% [at 52.9 µM] | 
CC1=C(C(=O)O)N2C(=O)[C@@H](N)[C@H]2SC1 | 0.304% [at 23.6 µM] | 
ClC(Cl)(Cl)C(Cl)(Cl)Cl | 0.963% | 
O=C(CCCN1CCC(n2c(=O)[nH]c3ccccc32)CC1)c1ccc(F)cc1 | -5.46% [at 52.9 µM] | 
CC(C(O)c1ccccc1)N(C)C/C=C/c1ccccc1 (stereo not given) | -1.35% [at 52.9 µM] | 
COc1cc(OC)nc(NC(=O)NS(=O)(=O)c2ncccc2OCC(F)(F)F)n1 | -1.03% | 
CCOP(=S)(OCC)Oc1cc(-c2ccccc2)on1 |  | 63.3 µM (active)
CCC1(c2ccccc2)C(=O)N=C(O)NC1=O (stereo not given) | 1.68% | 
COP(=S)(OC)Oc1ccc(S(N)(=O)=O)cc1 | -3.3% [at 52.9 µM] | 
N#CCNCC#N | -0.186% | 
Cc1ncsc1CCCl | -1.51% [at 52.9 µM] | 
ClCCOCOCCCl | 2.97% | 
CCSC(=O)N(CC)C1CCCCC1 | -1.38% | 
CC(=O)C(Cl)Cl | 1.01% | 
O=NN1CCN(N=O)CC1 | 0.291% | 
Nc1ccccc1Cl | -4.4% | 
